D1 antagonist: human D1 dopamine receptor antagonism | P21728 | actives 3.2% (n = 360,000) | HEK293 TREx D1 cells, calcium flux, dopamine EC80; stronger effect = lower value | activity change, negative = inhibition, % at 10 µM; in the data active means activity change below about -30%
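Cells carrying a force-coupled, tetracycline-inducible human D1 receptor report calcium flux. Each well gets a 10 s baseline, compound with 180 s monitoring, then an EC80 dopamine stimulus with a second 180 s kinetic read.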
D1 PAM: human D1 dopamine receptor positive modulation. actives 0.036% (n = 360,000). HEK293 TREx D1 cells, calcium flux, dopamine EC20 potentiation. potentiation, % at 10 µM. P21728; in the data active means potentiation above about 30%
TRHR agonist: activates the human TRH receptor. P34981. TRHR cells, calcium flux fluo-8, FDSS agonist mode. activation, % at 2 µM. actives 0.18% (n = 360,000)
Target sequence (P34981 whole entry, looked up): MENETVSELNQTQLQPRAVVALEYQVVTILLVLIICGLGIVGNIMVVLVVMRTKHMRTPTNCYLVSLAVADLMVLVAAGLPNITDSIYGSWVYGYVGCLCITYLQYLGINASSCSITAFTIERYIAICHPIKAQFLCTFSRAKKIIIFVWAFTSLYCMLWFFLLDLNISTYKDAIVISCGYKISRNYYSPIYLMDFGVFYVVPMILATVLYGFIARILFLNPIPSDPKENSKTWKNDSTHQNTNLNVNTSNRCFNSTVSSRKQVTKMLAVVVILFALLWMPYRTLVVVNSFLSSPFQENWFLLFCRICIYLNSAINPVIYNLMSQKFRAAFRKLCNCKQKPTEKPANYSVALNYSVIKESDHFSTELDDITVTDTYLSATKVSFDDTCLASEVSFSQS
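Steps: seed TRHR cells overnight; add fluo-8 no-wash Ca dye, RT 30 min–1.5 h; record 10 s baseline; pin-transfer compounds; monitor fluorescence 1 cycle/s for the agonist window. Calcium increases flag candidate agonists.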
D1 agonist: activates the human D1 dopamine receptor | actives 1% (n = 360,000) | AID 504660 | P21728 | activation, % at 2 µM | HEK293 T-REx D1 cells, calcium flux, agonist mode
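Inducible HEK293 T-REx D1 cells, force-coupled to calcium signalling, were plated at 4000 cells/well with tetracycline and held overnight at 30 C. After no-wash calcium dye loading, compound-evoked calcium rise over 180 s flagged agonists.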
TRHR enhancer: allosterically enhances the human TRH receptor; TRHR cells, fluo-8 calcium fluorescence, EC20 TRH enhancement; P34981; actives 0.66% (n = 360,000); enhancement, % at 2 µM; in the data active means enhancement above about 30%
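Enhancer read-out: after compound pinning and an initial kinetic agonist-mode read, an EC20 of TRH (10 nM final) was injected and fluo-8 calcium signal (Ex 480/Em 530) followed at 1 s/cycle for 100 cycles in TRHR-expressing cells.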
Numbers stand for hits; - = inactive; . = no result given. In the library only some 4.6% were active in any assay of this set; here they are far more common. Unless noted, no stated cut-off is given here; in the data, active means activation above about 30%; inactive means the rest.

SMILES	D1 antagonist	D1 PAM	TRHR agonist	D1 agonist	TRHR enhancer
CCCSC(=S)c1c(C)[nH]n(-c2ccccc2)c1=O	-	-	-	35.2	-
COc1cccc(OC)c1C(=O)Nc1cccc(-n2cnnn2)c1	-35	-	-	-	-
CCOC(=O)c1ccc(NC(C)=O)c([N+](=O)[O-])c1	-	-	-	-	-
O=C(NCc1ccccc1Cl)c1ccc(NC(=O)N2CCCCc3ccccc32)cc1	-	-	-	-	-
O=C(O)c1ccc2nc(-c3cc4cc(Cl)ccc4oc3=O)[nH]c2c1	-	-	-	-	-
Cc1ccc(CNC(=O)C(C(C)C)N2Cc3ccccc3C2=O)cc1 (stereo not drawn)	-	-	-	-	-
O=[N+]([O-])c1c(NCCO)cc(N2CCN(Cc3ccc4c(c3)OCO4)CC2)c2nonc12	-	-	-	-	-
COc1ccc(C(=O)Nc2nc(C)cc(C)n2)cc1	-	-	-	-	-
Cc1ccc(C(=O)NC(=S)NNC(=O)COc2ccccc2C)cc1	-	-	-	31	-
Fc1ccc(NC(=S)N2CCCN(c3ccc(C(F)(F)F)cn3)CC2)c(F)c1	-53.7	-	-	-	-
CCOc1ccccc1NC(=O)COC(=O)Cc1ccc(-c2ccccc2)cc1	-36.6	-	-	39.1	-
Cn1nc(C(F)(F)F)c(-c2ccc(F)cc2)c1NC(=O)c1ccco1	-	-	-	-	-
CCOC(=O)c1ccc(Nc2c(-c3ccc(N(C)C)cc3)nc3nc[nH]n23)cc1	-	-	-	-	-
CCOC(=O)C1(CCOc2ccccc2)CCN(Cc2ccc3c(c2)OCCO3)CC1	-43	-	-	-	-
COc1cccc(CN(C(=O)c2oc3cc(C)ccc3c2C)C2CCS(=O)(=O)C2)c1 (stereo not drawn)	-	-	-	-	-
O=C(CN1CCN(C(=O)C2COc3ccccc3O2)CC1)Nc1ccccc1 (stereo not drawn)	-33	-	-	-	-
Cc1ccc2nc(SCC(=O)NCc3ccc(F)cc3)[nH]c2c1	-45.1	-	-	50.6	-
COc1ccc(NS(=O)(=O)c2ccc(N3CCCCS3(=O)=O)cc2)cc1Cl	-30	-	-	-	-
CC(C)(C)c1ccc(C(=O)Nc2sc3c(c2C#N)CCC(C(C)(C)C)C3)cc1 (stereo not drawn)	-	-	-	-	-
CS(=O)(=O)N(CCCC(=O)N1CCCCCC1)c1cccc(Cl)c1	-38	-	-	-	-
CN(C)c1ccc(-c2nc3ccccn3c2Nc2ccc3c(c2)OCCO3)cc1	-	-	-	-	-
Cc1cc(C)n2c(SCC(=O)NCc3ccco3)nnc2n1	-59.1	-	-	-	-
CCC(=O)c1ccc(N2CCN(C(=O)c3ccccc3F)CC2)c(F)c1	-	-	-	38	-
Cn1nc(C(=O)NCCCN2CCCCC2)c2c1-c1ccccc1SC2	-30	-	-	-	-
COc1ccc(-c2ccc3c(c2)S(=O)(=O)c2cccc(C(=O)NC[C@@H]4CCCO4)c2C3=O)cc1OC	-36	-	-	-	-
SMILES	D1 antagonist	D1 PAM	TRHR agonist	D1 agonist	TRHR enhancer
CCOC(=O)c1sc(NC(=O)Nc2ccc(Cl)cc2)cc1C	-58	-	-	-	-
COc1ccccc1NC(=O)COC(=O)CCn1c(C)csc1=O	-32.7	-	-	-	-
O=C(O)[C@H]1CCCC[C@H]1C(=O)NCCNC(=O)[C@@H]1CCCC[C@@H]1C(=O)O	-	-	-	-	-
CCCC(=O)OC1CC(C)N(C(=O)c2ccccc2)c2ccc(C)cc21 (stereo not drawn)	-	-	-	32.1	-
Cc1ccc(S(=O)(=O)N2CCOCC2)cc1NC(=O)c1cc2c(s1)CCC2	-	-	-	-	-
CN(C)c1ccc(CN(CC2CCCO2)C(=O)COc2ccccc2Cl)cc1 (stereo not drawn)	-	-	-	-	-
CC(=O)NC(c1ccc([N+](=O)[O-])cc1)c1c(O)ccc2ccccc12 (stereo not drawn)	-	-	-	-	-
CCOC(=O)c1sc(NC(=O)c2ccc(C)s2)cc1C	-	-	-	-	-
CCN(CC(=O)Nc1cccc(S(=O)(=O)N(C)c2ccccc2)c1)Cc1ccccc1	-	-	-	-	-
Cc1cc(Cl)ccc1Oc1ncnc2oc(-c3ccccc3)cc12	-	-	-	-	-
COc1ccc(C2(c3ccc(OC)cc3)NC(=O)N(CC(=O)Nc3ccccc3C(F)(F)F)C2=O)cc1	-	-	-	-	-
Nc1nnc2c(n1)[nH]c1ccccc12	-	-	-	-	-
CCN(CC)S(=O)(=O)c1cc(C)ccc1SC	-38.0	-	-	-	-
N#CNC(=Nc1cccc(F)c1)SCc1ccccc1F	-40	-	-	-	-
Cc1ccc(-n2ncc3c(NC4CCCCC4)ncnc32)cc1	-	-	-	-	-
CC(=O)Nc1cccc2c1C(=O)N(c1cccc(OC(C)=O)c1)C2=O	-	-	-	-	-
Cc1cccn2c(Nc3ccc4c(c3)OCCO4)c(-c3ccc(Br)o3)nc12	-	-	-	-	-
Cc1cccc(NC(=S)NC2CC3CCC(C2)N3Cc2ccco2)c1 (stereo not drawn)	-67	-	-	-	-
Cc1ccc(O)c(NC(=O)c2cc([N+](=O)[O-])ccc2Cl)c1	-30	-	-	-	-
CCN(C(=O)C1CCCN(c2ncnc3c2nc2n3CCCCC2)C1)c1cccc(C)c1 (stereo not drawn)	-	-	-	-	-
CCc1cc(=O)oc2c3c(c(Cl)cc12)OCN(Cc1cccc(OC)c1)C3	-	-	-	-	-
Cc1ccc(C)c(CSc2nc(-c3ccccc3F)nc3c2Cc2c(CO)cnc(C)c2O3)c1	-	-	-	-	-
CCOc1c(Cl)cc(CNCC(C)C)cc1OC	-	-	-	-	-
Cc1ccc(S(=O)(=O)N2CCC(=O)N2)cc1	-68	-	-	-	-
COc1cc(CNCCc2ccccc2)cc(Br)c1OCC(=O)Nc1ccccc1C	-	-	-	51	-
Cc1[nH][nH]c(=O)c1C(c1ccc(-c2cccc(Cl)c2)o1)c1c(C)[nH][nH]c1=O	-	-	-	-	-
COc1ccc(-n2c(-c3ccccc3F)nc3c(cnn3-c3ccc(C)cc3)c2=O)cc1	-31.4	-	-	-	-
CC(=O)NCCC1CCCCN1Cc1nc(Cc2cccc(C(F)(F)F)c2)no1 (stereo not drawn)	-50	-	-	-	-
CCCNC(=S)Nc1ccc2nc(-c3ccccn3)c(-c3ccccn3)nc2c1	-37.2	-	-	-	-
Cc1cc(C(=O)NCCc2ccc(S(N)(=O)=O)cc2)c(C)o1	-31	-	-	-	-
